Measurements published in PubChem BioAssay (NCI).
Compounds without any hit were thinned out: in the full panel of roughly 79,000, 15% have a hit. Active and inactive are the calls of the source. Rule as the data show it: active = growth inhibition above about 70%; inactive = the rest.

Assay: NCI Yeast Anticancer Drug Screen. Data for the rad52 strain (AID 147);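 also: 0% = growth of vehicle-treated control cultures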
Details: S. cerevisiae rad52 mutant growth inhibition, stronger effect = higher value
Procedure: Growth inhibition of yeast strains with defined genetic alterations is measured as a screen for potential anti-cancer activity. Selected strains with alterations in DNA damage repair or cell cycle control were exposed to compounds and growth inhibition was measured relative to vehicle treated controls. The strain used in this assay is rad52

Measured: growth inhibition

O=[N+]([O-])c1ccc(C(c2c[nH]c3ccccc23)c2c[nH]c3ccccc23)cc1
active: at 1.2 µM 82% | at 3.7 µM 97% | at 11.0 µM 95% | at 33.0 µM 90% | at 100.0 µM 82%

Cn1c(-c2ccc(/C=N\N3CCN(/N=C/c4ccc(-c5c[n+]6ccsc6n5C)cc4)CC3)cc2)c[n+]2ccsc12
inactive: at 1.2 µM 14% | at 3.7 µM 19% | at 11.0 µM 20% | at 33.0 µM 16%
active: at 100.0 µM 75%

NC(N)=NC(N)=Nc1ccccc1 (tested in a mixture with another compound)
inactive: at 1.2 µM -3% | at 3.7 µM -5% | at 11.0 µM -7% | at 33.0 µM 2% | at 100.0 µM 48%

CC1C(c2ccccc2)SC(=N)N1C (stereo not given)
inactive: at 1.2 µM -1% | at 3.7 µM -3% | at 11.0 µM -2% | at 33.0 µM -1% | at 100.0 µM -4%

O=C(CCCN1CCC(Nc2ccc(F)cc2)(c2nnnn2C2CCCCC2)CC1)c1ccc(F)cc1
inactive: at 1.2 µM 14% | at 3.7 µM 2% | at 11.0 µM 19% | at 33.0 µM 24%
active: at 100.0 µM 98%

Nc1ccc(S(=O)(=O)Nc2nc3c(c(=O)[nH]2)CCCC3)cc1
inactive: at 1.2 µM 14% | at 3.7 µM 18%
active: at 11.0 µM 87% | at 33.0 µM 99% | at 100.0 µM 99%

Cc1cc(C)c(S(=O)(=O)c2ccc(Cl)cc2)c(C)c1
inactive: at 1.2 µM -3% | at 3.7 µM -4% | at 11.0 µM -2% | at 33.0 µM 7% | at 100.0 µM 29%

NCCOc1ccc(/C(=C(/Cl)c2ccccc2)c2ccccc2)cc1
inactive: at 1.2 µM -10% | at 3.7 µM -15% | at 11.0 µM 23%
active: at 33.0 µM 98% | at 100.0 µM 96%
